Source: PubChem (several laboratories)
IDE cell activ: human IDE activators in live cells, primary screen, fluorescence polarization, HEK cells, FAbeta-B substrate; FAbeta-B cleavage; 0% vehicle, 100% cell-free pure enzyme wells; activation, % at 5.96 µM; AID 493087, 2011; 0.073% of 340,000 active; Insulin-degrading enzyme (Homo sapiens), P14735;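 active means activation above the mean of all tested compounds plus 3 SD, set per screening campaign, cut at about 17% in these data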
Target sequence (P14735 whole entry, looked up): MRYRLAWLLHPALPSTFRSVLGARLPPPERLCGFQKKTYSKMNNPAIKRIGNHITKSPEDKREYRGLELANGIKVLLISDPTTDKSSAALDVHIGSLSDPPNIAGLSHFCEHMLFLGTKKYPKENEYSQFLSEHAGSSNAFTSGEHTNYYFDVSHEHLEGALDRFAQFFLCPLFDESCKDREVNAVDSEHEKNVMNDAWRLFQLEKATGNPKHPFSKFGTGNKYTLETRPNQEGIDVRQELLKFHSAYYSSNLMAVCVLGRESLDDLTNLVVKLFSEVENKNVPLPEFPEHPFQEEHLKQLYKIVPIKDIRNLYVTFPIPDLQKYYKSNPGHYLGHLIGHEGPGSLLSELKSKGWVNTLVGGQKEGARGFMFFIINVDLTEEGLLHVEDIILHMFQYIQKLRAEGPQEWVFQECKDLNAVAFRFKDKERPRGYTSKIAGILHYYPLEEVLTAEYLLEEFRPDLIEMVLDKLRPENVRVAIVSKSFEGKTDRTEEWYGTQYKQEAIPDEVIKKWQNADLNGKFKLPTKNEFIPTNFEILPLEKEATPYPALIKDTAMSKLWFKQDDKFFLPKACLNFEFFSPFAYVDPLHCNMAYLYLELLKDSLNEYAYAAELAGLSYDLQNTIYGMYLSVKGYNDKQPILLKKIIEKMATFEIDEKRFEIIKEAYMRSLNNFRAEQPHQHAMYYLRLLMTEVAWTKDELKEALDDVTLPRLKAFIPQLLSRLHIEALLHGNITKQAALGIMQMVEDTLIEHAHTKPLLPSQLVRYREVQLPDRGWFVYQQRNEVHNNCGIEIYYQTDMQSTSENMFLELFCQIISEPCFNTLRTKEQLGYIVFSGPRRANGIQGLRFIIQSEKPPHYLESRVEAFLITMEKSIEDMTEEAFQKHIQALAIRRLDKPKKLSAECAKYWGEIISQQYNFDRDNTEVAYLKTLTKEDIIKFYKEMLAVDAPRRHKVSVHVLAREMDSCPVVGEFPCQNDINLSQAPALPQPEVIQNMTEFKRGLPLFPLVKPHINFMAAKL
ALR inh: inhibitors of human ALR sulfhydryl oxidase, primary screen, biochemical, H2O2 detection, HRP-luminol luminescence, single point; FAD-linked sulfhydryl oxidase ALR (Homo sapiens), P55789; purified ALR, DTT oxidation; inhibition, % (no concentration beside the values); 3.8% of 290,000 active; AID 485317, 2010;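 active means mean replicate inhibition above about 79%, with every replicate also reaching it, limit read from the data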
IDE cell inh: human IDE inhibitors in live cells, primary screen, fluorescence polarization, HEK cells, FAbetaB substrate; 0.41% of 320,000 active; inhibition, % at 5.59 µM; FAbetaB cleavage; Insulin-degrading enzyme (Homo sapiens), P14735;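 active means percent inhibition above the average of all tested compounds plus 3 SD, set per screening campaign, cut at about 16% in these data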;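 further: IDE supplied by intact live HEK cells; FP after avidin binding of uncleaved biotin substrate so inhibition keeps polarization high; 0% = DMSO wells and 100% = 60 µM reference IDE inhibitor Ii1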
PolyA inh: polyadenylation inhibitors in yeast reporter cells, primary screen, luminescence, S. cerevisiae. S. cerevisiae SKY197-pL101 polyadenylation reporter, beta-gal luminescence; efflux-impaired pdr1/pdr3 knockout yeast; score 100 = 6 SD above DMSO. AID 1875, 2009. 0.02% of 300,000 active. activity score, % at 12 µM;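 active means lowest replicate activity score at least 50, where 100 means six control SD above control mean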;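 further: yeast exposed to compound for 9 h at 30 °C; higher score means more reporter readthrough which indicates perturbed polyadenylation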
CaV13 FRET inh: Disruptors of the CACNA1D IQ motif to Ca2+-dependent inactivation inhibitor domain association, primary screening, Förster resonance energy transfer in intact living …. inhibition, % at 12.3 µM. HEK cells, CFP/YFP FRET ICDI-IQ, plate reader, 10 min; percent FRET-ratio fall versus neutral wells. 0.098% of 340,000 active;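 active means mean replicate inhibition of at least 30% and at least 1% of replicates passing that level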;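 further: 0% = median of the neutral control wells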
M18AAP inhibitor: PfM18AAP inhibitors, malaria aminopeptidase, primary screen, biochemical, QFRET, recombinant enzyme; H-Glu-NHMec fluorogenic cleavage; 1.2% of 290,000 active; inhibition, % at 7.35 µM; AID 1822, 2009;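 active means inhibition above the campaign mean inhibition over all tested compounds plus 3 SD, cut at about 28% in these data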;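 further: 0% = plate median of test compound wells and 100% = 2 mM ZnCl2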
* = called active by the depositor; ? = inconclusive; . = no result given. In the library only some 4.1% were active in any assay of this set; here they are far more common.

SMILES	IDE cell activ	ALR inh	IDE cell inh	PolyA inh	CaV13 FRET inh	M18AAP inhibitor
Cc1ccccc1SCC(=O)N1CCN(c2ccc(C(F)(F)F)cn2)CC1	-4	-5	7	-3	-5	0
O=C(/C=C/c1ccc(O)c(O)c1)OC(Cc1ccc(O)c(O)c1)C(=O)O (stereo not drawn)	4	99*	1	-1	.	89*
O=C(COc1cccnc1[N+](=O)[O-])c1ccc(Cl)s1	-15	-12	9	-23	-5	32*
Cc1cc(-c2nnc(SCC(=O)Nc3ccccc3C(F)(F)F)n2N)n[nH]1	3	0	0	8	-7	2
O=C(CCN1C(=O)/C(=C/c2ccc(F)cc2)SC1=S)NCCc1cnc[nH]1	-2	98*	2	-2	-4	12
CCn1c(SCc2cccc(F)c2)nc2c(c1=O)SCC2	2	97*	-3	-12	-1	8
CN(C)CCNC(=O)c1onc(CSc2nc3ccccc3[nH]2)c1C(=O)NCCN(C)C	1	-2	3	-16	-9	-2
Cc1ccc(C(CC(=O)c2ccco2)SCCO)cc1 (stereo not drawn)	0	2	7	5	-3	12
CCOC(=O)c1c(NC(=O)CSc2ncccn2)sc2c1CCN(Cc1ccccc1)C2	4	.	.	4	36*	12
O=C(O)c1ccccc1C(=O)NNc1cccc(Cl)n1	4	-3	-2	21	-4	45*
Fc1cccc(Cl)c1CNC(c1ccccc1)c1ccccc1	2	1	0	-27	-7	6
CCn1cc(S(=O)(=O)c2ccc(Cl)cc2)c(=O)c2cc(OC)ccc21	-2	-14	3	2	-6	2
COc1ccccc1C(=O)N/C(=C/c1ccco1)C(=O)Nc1cccc(C(=O)O)c1	-2	44	5	7	-5	16
Cc1cc(=O)[nH]c2c(C)cc(S(=O)(=O)Nc3ccc(O)cc3)cc12	5	99*	3	13	-2	-4
CNC[C@@H](CC1CCCCC1)NC[C@H](CC(C)C)NCCc1cccc(C(F)(F)F)c1	21*	-25	3	0	-4	1
O=C(CSc1nnc(-c2ccc(O)cc2)n1-c1ccccc1)CC(=O)Nc1ccccc1	6	-8	-6	-15	-7	33*
COCCN(C(=S)Nc1ccc(OC)cc1)C1CCN(C(C)=O)CC1	3	-1	4	2	-3	3
CN1C(=O)/C(=C/c2cccc([N+](=O)[O-])c2)C(=O)N1c1ccccc1	4	98*	0	8	-3	21
O=c1c2c3c(sc2[nH]c(=S)n1Cc1ccco1)CCC3	1	93*	-1	-13	-5	14
CCOc1ccc(NC(=O)Cn2ncc3ccccc32)cc1	-2	22	.	1	-18	-5
CCOC(=O)Cc1c(C)nc2c(-c3ccc(Cl)cc3)c[nH]n2c1=O	7	98*	1	3	.	8
O=C(N/N=C/c1ccc(O)cc1O)/C(=C/c1ccccc1)CCO	3	81*	-3	-7	-4	8
CC(=O)Cc1nsc(NC(=O)c2ccc(COc3ccccc3)o2)n1	3	98*	9	-3	-4	-6
N#CCC(=O)Nc1ccc(C(=O)OCC(=O)c2ccc3c(c2)OCO3)cc1	1	99*	2	18	-6	.
COC(=O)[C@]1(Cc2ccccc2)N[C@H](CN(C)C(=O)c2ccccc2)[C@@H]2C(=O)N(Cc3ccccc3)C(=O)[C@@H]21	-4	0	5	.	-5	.
SMILES	IDE cell activ	ALR inh	IDE cell inh	PolyA inh	CaV13 FRET inh	M18AAP inhibitor
Cc1nc(CCNC(=O)Cc2ccc(Cl)cc2)cs1	3	-6	4	-5	39*	-5
Oc1ccc2ccc3[nH]cnc3c2c1	2	100*	7	-11	-5	4
COc1ccc(N2CCN(C(=O)CSc3nnc(-c4cccnc4)n3-c3ccccc3)CC2)cc1	-2	94*	9	-4	-5	-5
Cc1cc(=O)[nH]c(SCC(=O)Nc2ccc3c(c2)OCCO3)n1	5	-2	8	0	-2	19
Cc1ccc(C)c(CN2C(=O)c3ccccc3S(=O)c3ccc(C(=O)N4CCN(c5ccccn5)CC4)cc32)c1 (stereo not drawn)	-1	-40	12	3	-3	-3
Cc1ccccc1-n1c(-c2ccco2)n[nH]c1=S	2	51	1	-9	-2	30*
COc1ccc(-c2cccc3c2C2CC3CCN2C(=O)OCc2ccccc2)cc1 (stereo not drawn)	-1	.	.	.	-5	.
COc1ccc(/C=c2\s/c(=C\C(=O)C(C)(C)C)[nH]c2=O)cc1O	4	89*	-2	-6	-11	19
Cc1c(Cl)cccc1NC(=S)N(Cc1cccnc1)Cc1ccccc1Cl	-4	0	-3	-14	-2	2
Cc1nc(CCNC(=O)Cc2ccc(F)cc2)cs1	5	7	0	?	5	-3
CC1Sc2ccc(S(=O)(=O)CCC(=O)Nc3ccccn3)cc2NC1=O (stereo not drawn)	-4	-1	3	-12	-3	29*
CCOc1cc(/C=C2\N=C3CCCCCN3C2=O)ccc1O	-11	99*	6	-9	-8	-4
O=C(CN1CSCC1=O)N1CCN(S(=O)(=O)c2cccc(F)c2)CC1	4	-2	-2	.	-5	.
Cc1cc(C)n(CCc2nc(-c3ccco3)cs2)n1	-3	99*	4	-8	-6	-11
CCC1CCCCN1S(=O)(=O)c1ccc(NC(=O)c2nc(S(C)(=O)=O)ncc2Cl)cc1 (stereo not drawn)	-5	77*	5	-32	-15	-94
Cc1ccc(CNC(=O)c2ccc(CS(=O)Cc3ccccc3Cl)o2)cc1 (stereo not drawn)	-1	99*	4	0	-4	-7
COc1cccc(CC(=O)OC(C)C(=O)Nc2ncc(Cl)cc2Cl)c1 (stereo not drawn)	3	-2	3	-11	-6	.
Cc1ccc(/C=C2/Sc3ccccc3N(CC(=O)NCC3CCCO3)C2=O)cc1 (stereo not drawn)	4	-5	4	-11	.	3
CCCCn1c(SCC(=O)Nc2cccc(OC)c2)nc2ccc(N3CCOCC3)cc2c1=O	-1	99*	13	7	-4	11
Cc1cc(C(=O)NNC(=O)c2ccc(Cl)cc2Cl)c(C)o1	7	4	9	16	-5	.
Cc1ccc[n+](C(C)C(=O)c2ccc(Cl)cc2)c1 (stereo not drawn)	5	-4	-3	17	-20	1
NS(=O)(=O)c1ccc(NC(=O)NC2CCCCC2)cc1	3	0	-1	9	-2	-6
COC(=O)c1sccc1NC(=O)c1c(C)noc1C	0	0	0	-2	-2	2
COc1ccc(Cl)cc1-c1cc(C(=O)NCc2ccco2)[nH]n1	.	.	.	.	-16	.
O=C1OCCC1Sc1nnc(-c2ccc(Cl)cc2Cl)o1 (stereo not drawn)	4	2	8	-5	-20	-2
